Measured values taken from PubChem BioAssay.
Inconclusive results are not listed. Calls of active or inactive are those of the source.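 Rule for the calls, unless noted: active = growth inhibition above 25% in both replicates, a cutoff set 3 SD above the mean; inconclusive = above 25% in only one replicate; inactive = the rest.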

Tests used:
[1] = reducers of endogenous Her2 protein level, primary screen, SKBR3 breast tumor cells, AlphaScreen, ATP viability (AID 461;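 active = Her2 level under about 52% in both replicate screens, with viability over 70% of control, limit read from the data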;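 for Her2 level: lower value means less Her2 protein in the cells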;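 for viability: percent of carrier control wells set as 100% viability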); settings: 18-24 h, measured here: SKBR3 viability, ATP luminescence, at 10 µM
[2] = molecular target: Receptor tyrosine-protein kinase erbB-2 (Homo sapiens) (UniProt P04626); experiment: as above; settings: 18-24 h, at 10 µM, stronger effect = lower value
[3] = SK-BR-3 cell growth inhibitors, pilot screen, 24 h, human (AID 572;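 active = viability at or below 10% of carrier control in both of two separate runs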;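 note: compound exposure lasted between 18 and 24 h rather than exactly 24 h; 100% = carrier-treated control wells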); settings: SK-BR-3 viability, CellTiter-Glo luminescence, at 10 µM, stronger effect = lower value
[4] = HUVEC growth inhibition – cell-based, human, primary screen (AID 575;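 active = viability at or below 30% in both replicate assays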;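 note: 100% = median of untreated cell wells with 0.1% DMSO on each plate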); settings: HUVEC proliferation, CellTiter-Glo luminescence, 72 h; at 10 µM; stronger effect = lower value
[5] = growth inhibitors of H69AR lung tumor, primary screen, human, duplicate replicates (AID 580;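 active = viability at or under a set limit in both replicates, limit being median viability minus 3 SD, cut at about 48% in these data, passing the limit was not always enough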;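 note: 100% = mean luminescence of untreated wells and 0% = no signal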); settings: H69AR lung tumor cells viability, ATP luminescence, 72 h; at 10 µM; stronger effect = lower value
[6] = reversal of MRP1-mediated doxorubicin resistance, pilot screen, H69AR cells, doxorubicin co-treatment (AID 601;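 active = viability loss from added drug above about 55%, and viability with drug at most 40%, in both replicates, limit read from the data, passing the limit was not always enough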); settings: CellTiter-Glo, 72 h, at 10 µM; for differential viability (reversal): stronger effect = higher value
[7] = 384-well plate pilot, post-Golgi transport modulator project, inhibition of yeast transport mutant growth (AID 636; in the data active = inhibition above about 31%); settings: absorbance 615 nm, about 18 h, stronger effect = higher value
[8] = growth suppression of yeast trafficking mutant, preliminary HTS, modulators of trafficking downstream of Golgi apparatus project, 1536-format plate, OD 615 nm (AID 637; in the data active = inhibition above about 30%); settings: yeast transport mutant growth, absorbance 615 nm, 18 h; stronger effect = higher value
[9] = OD615 S. cerevisiae growth inhibition, permissive medium, pilot counter-assay, permissive growth control for S. cerevisiae lifespan shortening project (AID 705); settings: OD615, 24 h, at 10 µM, stronger effect = higher value
[10] = Restrictive medium S. cerevisiae growth inhibition, OD615, pilot screen of yeast lifespan reduction project, restrictive growth control (AID 706;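 active = growth inhibition above a set limit, 3 SD over mean compound inhibition, in both replicates, cut at about 43% in these data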;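 note: modified DeaD lifespan yeast strain shifted to restrictive glucose medium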); settings: OD615, 48 h, at 10 µM, stronger effect = higher value
[11] = viability gain of MRP-1-high H69AR cells under doxorubicin, pilot screen, MRP-1 activator project, CellTiter-Glo, duplicate (AID 807;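 active = viability increase at or above a cutoff of the median across tested compounds plus 3 SD, cut at about 8.5% in these data, passing the limit was not always enough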;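 note: compound pretreatment 18-22 h then 72 h combined with doxorubicin; 0% = doxorubicin alone and 100% = vehicle without doxorubicin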); settings: H69AR viability with doxorubicin, CellTiter-Glo luminescence; at 10 µM; stronger effect = higher value
[12] = growth suppression of beta-catenin knockout HCT116, pilot screen, human colon tumor cells (AID 823;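 active = cell viability at or below a set limit in both duplicate runs, the limit being the all-compound median minus 4 SD, cut at about 23% in these data, passing the limit was not always enough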;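 note: 0% = wells killed by 20 µM Hyamine and 100% = untreated DMSO cell wells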); settings: CellTiter-Glo, 60 h, at 10 µM, stronger effect = lower value
[13] = growth suppression of PTEN-deleted HCT116, pilot screen, cell-based, HCT116 clonal line, CellTiter-Glo (AID 824;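 active = viability at or below 27.92% in each of two runs, the all-compound median minus 4 SD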;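 note: 0% = 20 µM Hyamine control and 100% = vehicle cell control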); settings: 60 h, at 10 µM, stronger effect = lower value
[14] = inhibitors of the yeast RAM network, pilot screen, dse1pr::URA3 reporter, 5-FOA selection (AID 869;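 active = inhibition over a set limit, the all-compound mean plus 3 SD, in both replicate runs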;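 note: 0% = DMSO wells with no growth and 100% = 10 µM 1-NA-PP1 with full growth; RAM network block rescues cells from 5-FOA so hits raise OD615 growth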); settings: S. cerevisiae dse1pr::URA3 5-FOA growth, OD615, 2 d; at 10 µM; stronger effect = higher value; strain carries analog-sensitive mutant Cbk1 kinase
[15] = RAM signaling pathway blockade in yeast – S. cerevisiae, Pdr1DBD-CYC8 efflux-inhibited sensitized strain, primary screen (AID 1298;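 active = RAM network inhibition above 8.4% in each of two replicates, 3 SD over the compound average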;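 note: 0% = DMSO untreated cells without growth and 100% = 10 µM 1-NA-PP1 full growth; higher means more yeast growth rescued from 5-FOA killing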); settings: S. cerevisiae cbk1-as DSE1-URA3 strain, 5-FOA growth OD615, 2 d; at 50 µM; stronger effect = higher value
[16] = H69AR cells + 2 uM doxorubicin, measured here: viability with 2 uM doxorubicin, stronger effect = lower value
[17] = H69AR cells, compound alone cytotoxicity

Chain of Receptor tyrosine-protein kinase erbB-2 (Homo sapiens) (P04626 whole entry, looked up): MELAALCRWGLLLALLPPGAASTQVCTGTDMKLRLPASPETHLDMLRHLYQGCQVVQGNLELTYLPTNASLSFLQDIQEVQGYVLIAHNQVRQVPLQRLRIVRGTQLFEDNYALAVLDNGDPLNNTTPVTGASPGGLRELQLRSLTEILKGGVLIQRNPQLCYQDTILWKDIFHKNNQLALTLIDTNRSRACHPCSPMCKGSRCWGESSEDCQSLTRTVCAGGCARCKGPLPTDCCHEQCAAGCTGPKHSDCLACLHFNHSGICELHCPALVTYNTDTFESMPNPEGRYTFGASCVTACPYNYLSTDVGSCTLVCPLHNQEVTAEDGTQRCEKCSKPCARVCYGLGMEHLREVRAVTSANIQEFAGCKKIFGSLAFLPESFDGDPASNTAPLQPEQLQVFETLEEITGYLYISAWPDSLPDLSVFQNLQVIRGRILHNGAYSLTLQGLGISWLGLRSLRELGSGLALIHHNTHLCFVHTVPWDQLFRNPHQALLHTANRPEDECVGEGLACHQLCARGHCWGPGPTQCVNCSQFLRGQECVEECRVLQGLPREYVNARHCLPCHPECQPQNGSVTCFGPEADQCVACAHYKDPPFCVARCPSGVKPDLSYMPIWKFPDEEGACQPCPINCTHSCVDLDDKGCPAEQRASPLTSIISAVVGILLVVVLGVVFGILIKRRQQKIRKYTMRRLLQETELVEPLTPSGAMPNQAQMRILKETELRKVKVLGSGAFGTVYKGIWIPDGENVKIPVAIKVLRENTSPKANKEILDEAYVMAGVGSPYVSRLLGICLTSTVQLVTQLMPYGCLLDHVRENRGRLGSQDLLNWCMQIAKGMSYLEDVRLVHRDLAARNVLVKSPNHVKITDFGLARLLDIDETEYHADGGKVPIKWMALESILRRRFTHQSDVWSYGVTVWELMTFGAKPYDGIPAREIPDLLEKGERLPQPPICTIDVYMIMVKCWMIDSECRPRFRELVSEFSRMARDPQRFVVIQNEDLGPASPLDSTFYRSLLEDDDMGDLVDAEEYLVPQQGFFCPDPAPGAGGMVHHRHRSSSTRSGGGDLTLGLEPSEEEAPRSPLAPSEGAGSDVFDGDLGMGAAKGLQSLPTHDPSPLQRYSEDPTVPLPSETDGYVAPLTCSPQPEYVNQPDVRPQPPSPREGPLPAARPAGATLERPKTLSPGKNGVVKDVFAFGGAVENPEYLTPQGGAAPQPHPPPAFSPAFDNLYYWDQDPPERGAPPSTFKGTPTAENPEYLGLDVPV

Structure (SMILES) | viability [1] [%] | Her2 level [2] | viability [3] | viability [4] | viability [5] | differential viability (reversal) ([6]; H69AR cells + 2 uM doxorubicin) | viability [6, 16] [%] | viability [6, 17] [%] | inhibition [7] | inhibition [8] | growth inhibition [9] | growth inhibition [10] | viability increase [11] | viability [12] | viability [13] | inhibition [14] | RAM network inhibition [15]
Cc1cccc(-n2ncc3c(NCc4cccnc4)ncnc32)c1 | 95.5 | 93% (inactive) | 95.5% (inactive) | 99.3% (inactive) | 88% (inactive) | -3.23% (inactive) | 91.2 | 88 | -4.8% (inactive) | 0.5% (inactive) | -8.17% (inactive) | -8.12% (inactive) | -0.52% (inactive) | 89.4% (inactive) | 87.5% (inactive) | 2.54% (inactive) | 2.13% (inactive)
CC(=O)OC1c2ccccc2C(=O)N1Cc1ccccc1Cl (stereo not given) | 93.5 | 92.5% (inactive) | 93.5% (inactive) | 91.3% (inactive) | 88.5% (inactive) | -2.26% (inactive) | 90.8 | 88.5 | -5.87% (inactive) | -4.83% (inactive) | -1.57% (inactive) | 5.51% (inactive) | -3.19% (inactive) | 74.6% (inactive) | 91.5% (inactive) | 0.06% (inactive) | 5.73% (inactive)
C=C(Cl)COc1ccc2c(C)cc(=O)oc2c1 | 108 | 92.5% (inactive) | 108% (inactive) | 102% (inactive) | 101% (inactive) | -2.75% (inactive) | 103 | 101 | 1.89% (inactive) | -5.56% (inactive) | -6.04% (inactive) | 5.47% (inactive) | -0.42% (inactive) | 97.8% (inactive) | 84% (inactive) | 0.795% (inactive) | 0.1% (inactive)
CCOC(=O)N1CCN(C(c2ccc(Cl)cc2)c2sc3nc(C)nn3c2O)CC1 (stereo not given) | 94 | 89% (inactive) | 94% (inactive) | 87.7% (inactive) | 94.7% (inactive) | -8.7% (inactive) | 103 | 94.7 | -4.67% (inactive) | 0.33% (inactive) | 1.38% (inactive) | 1.06% (inactive) | 0.03% (inactive) | 98.4% (inactive) | 106% (inactive) | 0.72% (inactive) | 6.22% (inactive)
CCOCCOc1nc2c(c(=O)n(C)c(=O)n2C)n1Cc1ccc(C)cc1 | 83 | 113% (inactive) | 83% (inactive) | 94.5% (inactive) | 90.8% (inactive) | -4.61% (inactive) | 95.4 | 90.8 | 0.27% (inactive) | 4.33% (inactive) | 3.97% (inactive) | -4.73% (inactive) | 0.37% (inactive) | 82.3% (inactive) | 79% (inactive) | 2.64% (inactive) | 2.08% (inactive)
O=C(c1ccco1)N1CCN(C2=NS(=O)(=O)c3ccccc32)CC1 | 104 | 142% (inactive) | 104% (inactive) | 99.1% (inactive) | 94.8% (inactive) | 3.94% (inactive) | 90.8 | 94.8 | -1.69% (inactive) | -12.7% (inactive) | -13.5% (inactive) | -1.96% (inactive) | -2.12% (inactive) | 93.1% (inactive) | 96.3% (inactive) | 0.41% (inactive) | 6.34% (inactive)
CCOc1ccc(Cn2nnc(C(=O)Nc3ccc(OC)cc3OC)c2N)cc1 | 96.5 | 102% (inactive) | 96.5% (inactive) | 67.5% (inactive) | 102% (inactive) | 2.46% (inactive) | 99.8 | 102 | -1.07% (inactive) | -5.9% (inactive) | -10.3% (inactive) | -9.57% (inactive) | -4.36% (inactive) | 83.3% (inactive) | 82.8% (inactive) | 3.14% (inactive) | 4.87% (inactive)
COc1ccc(C(=O)NCc2nc3ccccc3[nH]2)cc1OC | 110 | 115% (inactive) | 110% (inactive) | 101% (inactive) | 107% (inactive) | 16.6% (inactive) | 90.2 | 107 | -3.6% (inactive) | -6.67% (inactive) | -9.82% (inactive) | -15% (inactive) | 0.84% (inactive) | 102% (inactive) | 98.2% (inactive) | 2.96% (inactive) | 6.63% (inactive)
CCCCc1nc2ccccc2n2cc3c(=O)n(C)c(=O)n(C)c3c12 | 86 | 86% (inactive) | 86% (inactive) | 106% (inactive) | 89.6% (inactive) | 4.81% (inactive) | 84.8 | 89.6 | 0% (inactive) | 2.17% (inactive) | -9.65% (inactive) | -16.2% (inactive) | -4.07% (inactive) | 95.8% (inactive) | 89.2% (inactive) | 1.36% (inactive) | 0.47% (inactive)
O=C(C1CCC(CNc2c(N3CCCCC3)c(=O)c2=O)CC1)N1CCc2ccccc2C1 (stereo not given) | 95 | 93.5% (inactive) | 95% (inactive) | 107% (inactive) | 91.8% (inactive) | 9.49% (inactive) | 82.3 | 91.8 | -0.53% (inactive) | 0% (inactive) | -4.97% (inactive) | -4.18% (inactive) | -3.33% (inactive) | 87.5% (inactive) | 83.2% (inactive) | -0.07% (inactive) | 2.9% (inactive)
